# Source: PubChem BioAssay
# Only some compounds are listed: those with a hit (about 3.1% of all), similar ones and a draw of the others.
# dFosB activator: enhances mouse delta FosB homodimer DNA binding; activation, % at 25 µM; AID 493131; 0.99% of 340,000 active; purified delta FosB, TAMRA-CDK5 oligo fluorescence polarization; percent of positive-control signal above neutral wells;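 active = mean activation above about 17%, with every replicate also reaching it, limit read from the data, passing the limit was not always enough; inconclusive = only one of the two conditions met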
# RAD52 anneal inh: blocks human RAD52 DNA annealing; AID 651710; 0.46% of 360,000 active; P43351; inhibition, % at 18.7 µM; recombinant RAD52 DNA annealing, FRET fluorescence;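 active = every replicate showing at least 50% inhibition; inconclusive = mean inhibition at least 50% but not in every replicate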
# DENV2 CPE: inhibitors of DENV2 cytopathic effect | 1.7% of 350,000 active | DENV2-infected cells, cytopathic effect rescue, plate reader | CPE inhibition, % at 9.99 µM | AID 651640; in the data active = CPE inhibition above about 20%, passing the limit was not always enough; inconclusive = no clear call, values can overlap the other calls; tested in BHK-21 cells;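 also: 0% = median of neutral control wells and 100% = median of positive control wells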
# RAD54 inh: blocks human RAD54 Holliday junction branch migration | Q92698 | FAM/BHQ fluorescence | inhibition, % at 10.4 µM | 0.14% of 360,000 active;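 active = mean normalized replicate activity at least 40 and at least half of replicates scoring 40 or more; inconclusive = only one of the two criteria met; inactive = mean below 40 and under half of replicates reaching 40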;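 also: 0% = median of neutral control wells and 100% = median of positive control wells; inhibitors cause a drop in the FAM fluorescence signal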
# Target sequence (Q92698 whole entry, looked up): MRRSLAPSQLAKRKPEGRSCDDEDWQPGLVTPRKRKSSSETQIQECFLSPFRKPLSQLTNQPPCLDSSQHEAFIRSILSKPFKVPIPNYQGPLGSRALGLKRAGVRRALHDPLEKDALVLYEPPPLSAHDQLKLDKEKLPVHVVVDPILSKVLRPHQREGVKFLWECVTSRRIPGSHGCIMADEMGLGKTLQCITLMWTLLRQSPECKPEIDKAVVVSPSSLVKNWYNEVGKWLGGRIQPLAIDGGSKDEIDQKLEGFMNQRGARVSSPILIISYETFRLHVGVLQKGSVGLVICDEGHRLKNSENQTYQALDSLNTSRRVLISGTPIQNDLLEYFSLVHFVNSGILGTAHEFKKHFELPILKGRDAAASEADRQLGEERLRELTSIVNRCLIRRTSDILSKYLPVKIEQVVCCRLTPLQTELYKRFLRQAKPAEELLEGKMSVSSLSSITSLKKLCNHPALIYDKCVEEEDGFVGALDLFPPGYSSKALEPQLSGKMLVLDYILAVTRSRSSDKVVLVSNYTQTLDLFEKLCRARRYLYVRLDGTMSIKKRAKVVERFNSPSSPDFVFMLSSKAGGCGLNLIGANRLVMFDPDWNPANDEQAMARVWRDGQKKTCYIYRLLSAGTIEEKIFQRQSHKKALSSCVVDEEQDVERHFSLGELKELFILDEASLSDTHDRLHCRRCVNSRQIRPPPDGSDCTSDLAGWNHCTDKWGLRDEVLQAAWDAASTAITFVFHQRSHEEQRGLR
# INS-1E GSIS act: GLuc luminescence reporter in INS-1E cells, primary screen for activators of glucose-dependent secretion of insulin | AID 743287 | 0.61% of 370,000 active | activation, % at 16.6 µM | INS-1E GLuc reporter insulin secretion, 2-3 h;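 active = lowest replicate activation of at least 40%, so every replicate reaches that level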;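 also: 0% = median of neutral control wells and 100% = median of IBMX positive control wells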
# AF4-AF9 inh: MLL-AF4/AF9 protein interaction inhibition. inhibition, % at 10 µM. AID 651704. AlphaScreen, biotin-AF4 peptide binding to FLAG-AF9. 0.47% of 350,000 active;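 active = every replicate reaching a set inhibition limit, whatever the replicate mean, cut at about 25% in these data; inconclusive = mean inhibition reaches that limit but some replicates miss it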;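 also: 0% = plate neutral control median and 100% = total signal loss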
# * hit, by the source's call; u = inconclusive; x = no result shown.
SMILES,dFosB activator,RAD52 anneal inh,DENV2 CPE,RAD54 inh,INS-1E GSIS act,AF4-AF9 inh
COc1ccccc1C#Cc1ccc2c(c1)[C@@H]1[C@@H](CCN1C(=O)c1ccccc1)[C@H](CO)N2,x,18,45*,x,-7,-2
Cc1cc(C(=O)Nc2cccc3c2O[C@@H](CN(C)Cc2ccc(C(F)(F)F)cc2)[C@@H](C)CN([C@H](C)CO)C3=O)n(C)n1,x,x,-1,-5,5,1
CCCC(=O)N1CCC2(CC1)CN(C(=O)c1ccc(F)cc1)[C@@H](CO)c1[nH]c3cc(OC)ccc3c12,x,8,-7,x,12,0
Cc1noc(C)c1NC(=O)N(C)C[C@@H]1OCCCC[C@@H](C)Oc2ccc(NC(=O)Nc3ccc(F)cc3)cc2C(=O)N([C@H](C)CO)C[C@H]1C,x,8,2,-2,-4,0
CCS(=O)(=O)N1Cc2cc(C(=O)O)nc(-c3cccc(-c4ccc(C#N)cc4)c3)c2[C@H]1CCO,x,5,-3,x,0,-6
COc1ccccc1NC(=O)c1nnn(CC(=O)Nc2cccc(SC)c2)c1N,2,x,x,-1,x,x
O=C(C[C@@H]1CC[C@H](NC(=O)c2ccccn2)[C@H](CO)O1)NCc1cccc(F)c1,x,7,0,0,14,1
CSc1ccc(/C=N/N2CCN(C)CC2)cc1,3,-4,5,3,7,8
Cc1noc(C)c1S(=O)(=O)Nc1ccc2c(c1)CC(=O)N([C@@H](C)CO)C[C@@H](C)[C@H](CN(C)Cc1ccc(C(=O)O)cc1)O2,x,-6,-10,4,12,-5
CCn1c(SCC(=O)OC)nc2sc3c(c2c1=O)CC(C)(C)OC3,-4,-3,-5,-5,74*,-2
CCC(C)CN1C(=O)CSCC1(C)C(=O)Nc1ccc2c(c1)OCCO2 (stereo unspecified),x,-11,31*,x,-14,x
CCOC(=O)c1ccc(NC(=O)CSc2nc(N)c(NC(=O)c3ccc(Br)o3)c(=O)[nH]2)cc1,-9,-1,-4,4,-1,0
C[C@@H]1CN([C@@H](C)CO)C(=O)c2cc(-c3ccc(F)cc3)cnc2O[C@@H]1CN(C)CC1CCCC1,x,1,-8,0,-9,-2
CC(C)n1cc(/C(N)=N/O)c(=O)n(Cc2ccccc2)c1=O,x,-7,5,5,61*,-4
CC1(C(=O)N2CCCCC2)CCN1C(=O)C1(c2ccccc2)CC1 (stereo unspecified),x,-8,u,-9,40*,2
O=S(=O)(c1ccccc1)N1CC[C@H]2[C@H](CO)Nc3ccc(C#Cc4cccc(F)c4)cc3[C@H]21,x,-14,30*,x,-42,4
O=C1Nc2ccccc2-n2nnnc2C1N1CCN(c2ccccn2)CC1 (stereo unspecified),x,-37,-15,x,101*,x
CN(C)C(=O)c1ccc(-c2ccccc2[C@@H]2[C@H](C#N)N(C(=O)C3CC3)[C@H]2CO)cc1,x,2,-5,x,5,-11
COc1cccc(NC(=O)N(C)C[C@@H]2OCc3ccccc3-c3ccccc3C(=O)N([C@@H](C)CO)C[C@@H]2C)c1,x,2,7,1,10,-1
O=C(N/N=C/c1cc(Cl)ccc1O)c1ccc(Br)cc1,4,x,x,x,41*,x
COc1ccc(NC(=O)Nc2ccc3c(c2)C(=O)N([C@@H](C)CO)C[C@H](C)[C@@H](CN(C)Cc2ccc(-c4ccccc4)cc2)O3)cc1,x,29,7,0,2,2
CCCCc1ccc(NC(=S)NCCc2ccc(F)cc2)cc1,-5,2,2,7,46*,0
N#Cc1nc(COc2ccccc2Cl)oc1N1CCCC1,-11,-19,6,x,x,26*
CC(C)NC(=O)N1CC(=O)N2[C@@H](CO)[C@@H](c3ccc(C#CCN(C)C)cc3)[C@@H]2C1,x,-11,11,x,20,-2
O=C([C@H]1[C@H](CO)[C@H]2Cn3c(cccc3=O)[C@H]2N1CC1CCCCC1)N1CCOCC1,x,-4,3,x,4,-1
SMILES,dFosB activator,RAD52 anneal inh,DENV2 CPE,RAD54 inh,INS-1E GSIS act,AF4-AF9 inh
CO[C@H]1CN(C)C(=O)c2cc(C#N)ccc2OCC[C@@H]2CC[C@H](OC)[C@@H](CN(C)C(=O)[C@H]1C)O2,x,-3,1,1,14,0
CC(C)(C)OC(=O)NC(CC(=O)OCc1ccccc1)C(=O)O (stereo unspecified),0,-21,47*,-1,18,-15
COc1ccc(CN(C)C[C@H]2OCCCC[C@H](C)Oc3ccc(NS(=O)(=O)c4ccc(Cl)cc4)cc3C(=O)N([C@H](C)CO)C[C@@H]2C)cc1,x,49,19,5,-29,5
COc1ccccc1OCCn1ccnc1,4,-3,1,-30,9,-1
C[C@@H]1CCCCO[C@@H](CN(C)Cc2ccc(C(=O)O)cc2)[C@@H](C)CN([C@@H](C)CO)C(=O)c2cc(NS(C)(=O)=O)ccc2O1,x,-8,48*,-4,19,-2
CCCC(=O)Nc1ccc2c(c1)C(=O)N(C)C[C@H](OC)[C@@H](C)CN(Cc1ccc(-c3ccccn3)cc1)[C@H](C)CO2,x,6,36*,-8,-28,0
Clc1ccc(OCCn2ccnc2)c(Cl)c1,0,x,x,0,49*,x
Cc1ccc(C2C(=O)N(C3CCC(C)CC3)CC(=O)N2C2CCCC2)cc1 (stereo unspecified),-11,x,x,9,-4,x
C[C@H](CO)N1C[C@H](C)[C@H](CN(C)C(=O)Nc2ccc(C(F)(F)F)cc2)OCCCC[C@H](C)Oc2ccc(NS(=O)(=O)c3ccccc3)cc2C1=O,x,-16,41*,-2,-4,-15
O=C(OCC(=O)N1CCOCC1)c1cc(=O)[nH]c2ccccc12,1,-4,28*,-3,10,-1
COc1ccc(C(O)c2nc(-c3ccc(OC)c(OC)c3)cs2)cc1 (stereo unspecified),x,-11,-11,12,66*,-13
Cc1ccc(S(=O)(=O)N2C[C@H](O)COC[C@H]3O[C@H](CC(=O)NCC4CCCCC4)CC[C@@H]32)cc1,x,65*,-11,2,9,20
CN(C)CCCN(C(=O)COc1ccc(Cl)cc1)c1nc2cc3c(cc2s1)OCCO3,u,60*,0,20,-62,9
CCN1C(=O)C(CC(=O)Nc2ccc(OC)cc2)N(CCCN2CCN(c3ccc(OC)cc3)CC2)C1=S (stereo unspecified),-8,-21,x,10,-18,28*
COc1ccc(CN/C(C)=C(/C#N)C(N)=O)cc1OC,1,x,x,-3,65*,x
CCCNC(=O)N1C[C@H](C)[C@H](OC)CN(C)C(=O)c2ccc(NC(=O)CCC)cc2OC[C@@H]1C,x,4,1,-7,25,-2
C/C(CC(=O)Nc1ccc2c(c1)OCCO2)=N\NC(=O)Cc1ccccc1,1,-10,-1,-4,10,1
